Test results published in PubChem BioAssay.
Calls of active or inactive are those of the source. Unless noted, how the calls were made is not given here.

Experiments:
[1] = compounds binding Alexa647 anti-His antibody – biochemical, small-molecule microarray, 635 nm fluorescence, artefact control for SMM control protein annotation, primary screen (AID 1128); settings: higher = more signal;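 further: score merges feature fluorescence with signal-to-noise for each printed compound spot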
[2] = test system: Human papillomavirus type 1a E7 protein (residues 1-88); assay: HPV1a E7 small-molecule binders, primary screen, biochemical, small-molecule microarray, residues 1-88, 635 nm (AID 1129); settings: small-molecule microarray binding, fluorescence 635 nm; higher = more signal
[3] = biological target: Focal adhesion kinase 1 (Homo sapiens) (UniProt Q05397); assay: PTK2 protein binding on printed compound slides – biochemical, small-molecule microarray, 635/667 nm fluorescence, BSA, DTT, primary screen (AID 1130); settings: 635 nm fluorescence, higher = more signal;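 further: composite of spot emission at 667 nm and signal to noise over triplicate slides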
[4] = test system: Fibrinogen (Alexa647-labelled); assay: Alexa647-fibrinogen binding to printed small molecules – biochemical, small-molecule microarray, 635/667 nm fluorescence, artefact control for SMM control-protein annotation, profiling panel (AID 1131); settings: fibrinogen-A647 binding fluorescence, higher = more signal;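 further: z-score merges 667 nm fluorescence with per-spot signal-to-noise over triplicate slides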
[5] = biological target: Follistatin (Homo sapiens) (UniProt P19883); assay: FST protein binding to printed compounds – biochemical, small-molecule microarray, 635/667 nm fluorescence, primary screen (AID 1132); settings: 635 nm fluorescence, higher = more signal
[6] = biological target: Fibroblast growth factor 2 (Homo sapiens) (UniProt P09038); assay: basic fibroblast growth factor binding to printed compounds – biochemical, small-molecule microarray, 635/667 nm fluorescence, primary screen (AID 1133); settings: FGF2, fluorescence 635/667, higher = more signal
[7] = JC-1 mitochondrial potential readout, lung cancer cells – cell-based, A549, JC-1 fluorescence, basal, 24 h, 100 nL, profiling panel (AID 1138); settings: higher = more signal;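 further: A549 lung adenocarcinoma cells under basal conditions with no added stimulus; test concentration not given here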
Lefty1 = Lefty1 protein binding to printed compounds – biochemical, small-molecule microarray, 635/667 nm fluorescence, primary screen (AID 1139); settings: fluorescence 635/667, higher = more signal
[8] = test system: wheat germ agglutinin (Triticum aestivum), Alexa647-labelled; assay: Alexa647-WGA lectin binding to printed small molecules – biochemical, small-molecule microarray, 635/667 nm fluorescence, artefact control for SMM control-protein annotation, profiling panel (AID 1140); settings: WGA-A647 binding, 635 nm fluorescence, higher = more signal;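 further: score merges 667 nm feature emission with signal to noise over triplicate slides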
[9] = biological target: Luciferin 4-monooxygenase (Photinus pyralis) (UniProt P08659); assay: inhibition of purified Photinus pyralis luciferase – biochemical, luminescence, purified enzyme, 2006 set, primary screen (AID 1141); settings: purified firefly luciferase, SteadyGlo luminescence, 30 min; higher = more signal, called active from +8 up or from −8 down;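 further: cell-free assay with purified firefly luciferase at 100 ng per well in PBS; test concentration not given here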
[10] = test system: Wnt5a (protein binding on small-molecule microarray); assay: small molecules binding Wnt5a protein – biophysical, small-molecule microarray, 635/667 nm fluorescence, primary screen (AID 1142); settings: 635 nm fluorescence, higher = more signal;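 further: fluorescence read at 667 nm with signal to noise per printed feature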
[11] = ATP-based viability of Huh7 replicon cells – cell-based, CellTiter-Glo luminescence, basal, 48 h, cytotoxicity control for HCV replication inhibitor project, primary screen (AID 1143); settings: higher = more signal, called active from +8 up or from −8 down;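 further: Huh7 hepatoma cells carrying a hepatitis C replication reporter with no stimulus; test concentration not given here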
[12] = Pseudomonas biofilm growth suppression – PAO1 strain, BacTiter-Glo luminescence, LB-PBS, primary screen (AID 1144); settings: P. aeruginosa PAO1 biofilm, 12 h, higher = more signal
[13] = basal CRE-LacZ reporter activity in PC12 – cell-based, unstimulated, primary screen (AID 1145); settings: no forskolin, luminescence, 4.5 h, higher = more signal, called active from +8 up or from −8 down
[14] = forskolin-driven CRE-LacZ activity in PC12 – cell-based, CRE-LacZ reporter, forskolin-stimulated, primary screen (AID 1146); settings: luminescence, 4.5 h, higher = more signal, called active from +8 up or from −8 down;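 further: PC12 cells with 6xCRE LacZ reporter stimulated by forskolin 10 µM; beta-galactosidase reporter signal reflecting CREB driven transcription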
[15] = biological target: Streptavidin (Streptomyces avidinii) (UniProt P22629); assay: compounds binding control protein streptavidin – biophysical, small-molecule microarray, 635/667 nm fluorescence, artefact control for SMM compound annotation, primary screen (AID 1147); settings: higher = more signal;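 further: signal reflects streptavidin binding to arrayed compounds as a control protein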
[16] = probe aInhba binding on compound microarray – biochemical, small-molecule microarray, 635/667 nm fluorescence, primary screen (AID 1148); settings: higher = more signal;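 further: score merges 667nm spot fluorescence with signal-to-noise for antibody binding to printed compounds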
Torsin-1A (Homo sapiens) [17] = biological target: Torsin-1A (Homo sapiens) (UniProt O14656); assay: TOR1A wild-type binding on microarray – cell lysate, small-molecule microarray, lysate, 635/667 nm, primary screen (AID 1149); settings: COS7 hTOR1A-WT lysate, 635 nm fluorescence, higher = more signal
Torsin-1A (Homo sapiens) [18] = biological target: Torsin-1A (Homo sapiens) (UniProt O14656); assay: torsin A mutant lysate binding on microarrays – cell lysate, small-molecule microarray, COS7 lysate, 635/667 nm fluorescence, primary screen (AID 1150); settings: COS7 hTOR1A mutant lysate, 635 nm fluorescence, higher = more signal;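 further: score pools 667 nm emission and signal to noise measuring lysate protein binding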
[19] = test system: Sonic hedgehog protein (Shh); assay: Sonic hedgehog microarray binding compounds – biochemical, small-molecule microarray, 635/667 nm fluorescence, primary screen (AID 1151); settings: 635 nm fluorescence, higher = more signal;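 further: Shh protein binding to compounds spotted on small-molecule microarray slides; score combines spot fluorescence intensity with signal-to-noise across triplicate slides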

Follistatin (Homo sapiens), sequence (P19883 whole entry, looked up): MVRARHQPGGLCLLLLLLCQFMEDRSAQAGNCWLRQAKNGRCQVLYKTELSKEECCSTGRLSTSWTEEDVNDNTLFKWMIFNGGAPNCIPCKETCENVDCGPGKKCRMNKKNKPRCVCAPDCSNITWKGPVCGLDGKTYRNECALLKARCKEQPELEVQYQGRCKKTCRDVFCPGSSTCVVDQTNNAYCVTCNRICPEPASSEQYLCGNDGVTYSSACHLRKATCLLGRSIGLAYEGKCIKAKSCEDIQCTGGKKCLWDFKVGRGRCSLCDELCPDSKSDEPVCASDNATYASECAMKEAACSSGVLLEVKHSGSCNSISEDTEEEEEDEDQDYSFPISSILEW
Luciferin 4-monooxygenase (Photinus pyralis), sequence (P08659 whole entry, looked up): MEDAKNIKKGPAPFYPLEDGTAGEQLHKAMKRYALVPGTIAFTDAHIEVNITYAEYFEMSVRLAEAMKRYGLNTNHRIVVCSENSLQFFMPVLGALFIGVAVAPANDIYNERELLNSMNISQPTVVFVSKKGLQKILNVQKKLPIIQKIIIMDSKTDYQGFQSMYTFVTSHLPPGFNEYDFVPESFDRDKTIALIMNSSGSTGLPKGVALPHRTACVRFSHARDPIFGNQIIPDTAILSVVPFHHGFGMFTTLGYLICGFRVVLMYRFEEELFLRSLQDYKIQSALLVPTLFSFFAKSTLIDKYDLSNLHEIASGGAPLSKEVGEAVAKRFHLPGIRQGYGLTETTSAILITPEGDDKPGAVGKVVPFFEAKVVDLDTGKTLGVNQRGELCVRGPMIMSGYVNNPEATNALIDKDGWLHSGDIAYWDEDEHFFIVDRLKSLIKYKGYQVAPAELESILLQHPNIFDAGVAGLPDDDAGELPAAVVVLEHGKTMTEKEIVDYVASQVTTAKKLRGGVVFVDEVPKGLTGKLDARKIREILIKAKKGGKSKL
Torsin-1A (Homo sapiens), sequence (O14656 whole entry, looked up): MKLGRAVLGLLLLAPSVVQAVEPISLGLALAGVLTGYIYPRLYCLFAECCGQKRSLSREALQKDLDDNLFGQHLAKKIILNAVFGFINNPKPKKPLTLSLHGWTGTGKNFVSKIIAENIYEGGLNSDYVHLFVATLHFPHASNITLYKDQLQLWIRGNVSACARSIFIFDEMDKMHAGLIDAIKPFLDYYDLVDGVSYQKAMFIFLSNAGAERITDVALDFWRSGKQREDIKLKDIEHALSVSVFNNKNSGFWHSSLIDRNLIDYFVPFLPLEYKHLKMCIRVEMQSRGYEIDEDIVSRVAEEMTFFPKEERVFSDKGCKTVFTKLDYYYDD
Streptavidin (Streptomyces avidinii), sequence (P22629 whole entry, looked up): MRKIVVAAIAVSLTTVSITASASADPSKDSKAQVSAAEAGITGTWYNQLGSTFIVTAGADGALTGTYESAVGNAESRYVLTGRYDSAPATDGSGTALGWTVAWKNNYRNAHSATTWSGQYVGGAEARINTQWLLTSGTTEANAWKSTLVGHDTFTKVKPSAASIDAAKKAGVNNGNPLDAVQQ
Fibroblast growth factor 2 (Homo sapiens), sequence (P09038 whole entry, looked up): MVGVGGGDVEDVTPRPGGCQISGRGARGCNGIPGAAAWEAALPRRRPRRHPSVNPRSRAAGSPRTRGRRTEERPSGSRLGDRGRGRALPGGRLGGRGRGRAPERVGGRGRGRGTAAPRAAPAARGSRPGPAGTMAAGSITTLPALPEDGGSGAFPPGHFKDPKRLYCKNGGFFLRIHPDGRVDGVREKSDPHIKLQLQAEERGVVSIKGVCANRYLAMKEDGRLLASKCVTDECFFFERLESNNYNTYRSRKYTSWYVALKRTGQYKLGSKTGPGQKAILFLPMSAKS
Focal adhesion kinase 1 (Homo sapiens), sequence (Q05397 whole entry, looked up): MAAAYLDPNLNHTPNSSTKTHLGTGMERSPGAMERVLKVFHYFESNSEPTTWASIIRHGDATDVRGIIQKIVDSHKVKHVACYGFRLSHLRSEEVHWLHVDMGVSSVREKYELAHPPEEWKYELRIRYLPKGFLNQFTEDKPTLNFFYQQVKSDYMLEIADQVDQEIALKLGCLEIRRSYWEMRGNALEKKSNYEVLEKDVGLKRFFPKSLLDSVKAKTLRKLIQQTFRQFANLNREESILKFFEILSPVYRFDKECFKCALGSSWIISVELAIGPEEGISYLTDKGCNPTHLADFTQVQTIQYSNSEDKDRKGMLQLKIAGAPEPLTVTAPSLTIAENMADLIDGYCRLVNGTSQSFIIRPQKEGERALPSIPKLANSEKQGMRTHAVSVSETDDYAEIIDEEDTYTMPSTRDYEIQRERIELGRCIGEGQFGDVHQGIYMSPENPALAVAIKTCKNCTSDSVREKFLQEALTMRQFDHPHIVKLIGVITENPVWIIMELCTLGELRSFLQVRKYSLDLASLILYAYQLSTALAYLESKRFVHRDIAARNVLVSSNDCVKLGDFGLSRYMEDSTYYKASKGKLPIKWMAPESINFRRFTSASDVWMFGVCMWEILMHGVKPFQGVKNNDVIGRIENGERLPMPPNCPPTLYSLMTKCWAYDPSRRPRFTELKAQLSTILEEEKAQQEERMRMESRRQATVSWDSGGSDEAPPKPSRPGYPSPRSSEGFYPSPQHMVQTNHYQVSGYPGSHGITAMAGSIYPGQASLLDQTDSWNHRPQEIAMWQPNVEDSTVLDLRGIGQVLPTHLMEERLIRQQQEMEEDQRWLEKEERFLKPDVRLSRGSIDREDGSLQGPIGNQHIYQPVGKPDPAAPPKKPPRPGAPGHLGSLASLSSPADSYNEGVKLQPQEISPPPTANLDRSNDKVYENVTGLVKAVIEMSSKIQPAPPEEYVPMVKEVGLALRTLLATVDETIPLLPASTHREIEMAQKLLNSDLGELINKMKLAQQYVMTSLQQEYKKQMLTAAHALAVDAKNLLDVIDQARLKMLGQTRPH

| Compound | composite z-score [1] | composite z-score [2] | composite z-score [3] | composite z-score [4] | composite z-score [5] | composite z-score [6] | z-score [7] | composite z-score (Lefty1) | composite z-score [8] | z-score [9] | composite z-score [10] | z-score [11] | z-score [12] | z-score [13] | z-score [14] | composite z-score [15] | composite z-score [16] | composite z-score (Torsin-1A (Homo sapiens) [17]) | composite z-score (Torsin-1A (Homo sapiens) [18]) | composite z-score [19] |
| --- | --- | --- | --- | --- | --- | --- | --- | --- | --- | --- | --- | --- | --- | --- | --- | --- | --- | --- | --- | --- |
| COC(=O)C(CC#Cc1ccc2c(c1)[C@]1(C(=O)N2)[C@H](c2ccc(OCCO)cc2)N2[C@H](c3ccccc3)[C@H](c3ccccc3)OC(=O)[C@H]2[C@@H]1C(=O)O)C(=O)OC | 3.08 | 1.19 | 1.38 | 0.915 | 0.915 | 0.228 | 0.161 | 0.861 | 1.1 | -3.07 (inactive) | 0.138 | -0.565 (inactive) | -1.11 (inactive) | -0.554 (inactive) | 0.295 (inactive) | 0.344 | 0.717 | 0.477 | 0.538 | 0.759 |
| [N-]=[N+]=NCc1ccccc1C[C@]1(C(=O)NCCN2CCOCC2)COC(c2ccc(OCCCO)cc2)=N1 | 0.293 | 1.24 | 0.815 | 1.02 | 0.953 | 0.152 | 1.88 | 0.346 | 0.783 | -0.851 (inactive) | 0.315 | -2.41 (inactive) | -0.0639 (inactive) | 2.64 (inactive) | -0.664 (inactive) | 0.837 | 0.161 | 0.969 | 0.645 | -0.204 |
| COc1ccc([Si](C)(C)[C@H]2[C@H](CCO)O[C@@]3(C(=O)N(Cc4cccc(N5CCOC5=O)c4)c4ccccc43)[C@@H]2C)cc1 | 0.56 | 1.13 | 0.413 | 0.708 | 0.433 | 0.203 | 0.00631 | 0.729 | 0.63 | -0.0833 (inactive) | 0.217 | -5.72 (inactive) | -0.112 (inactive) | 0.907 (inactive) | -0.827 (inactive) | 0.71 | -0.0736 | -0.0637 | -0.217 | 1.47 |
| COCCCNC(=O)[C@@]1(Cc2ccccc2CN=[N+]=[N-])N=C(c2ccc(OCCCO)cc2)O[C@H]1c1ccccc1N=[N+]=[N-] | 2.29 | 1.19 | 0.543 | 0.931 | 1.35 | 1.18 | 3.53 | 0.0538 | 1.2 | -4.87 (inactive) | 1.08 | -4.47 (inactive) | -0.867 (inactive) | -0.207 (inactive) | -0.834 (inactive) | 1.37 | 0.786 | 0.0556 | 0.516 | 0.341 |
| CC(C)C(CO)N1C(=O)[C@@H]2[C@H]3C(=O)OCC=C[C@H]3OC23C=CCN(Cn2nnc4ccccc42)C(=O)[C@@H]13 (stereo not given in full) | 0.36 | -0.938 | 0.118 | -0.424 | -0.802 | -1.05 | -0.58 | -1.72 | -0.203 | 0.152 (inactive) | -0.257 | 0.44 (inactive) | 0.0585 (inactive) | -0.492 (inactive) | -0.0021 (inactive) | -1.05 | -0.231 | -0.957 | -2.27 | -1 |
| COCCOC(=O)N1C(=O)[C@@]2(c3cc(C#Cc4ccc(OC)cc4)ccc31)[C@H](c1ccc(OCCO)cc1)N1[C@H](c3ccccc3)[C@H](c3ccccc3)OC(=O)[C@H]1[C@@H]2C(N)=O | 2.14 | 1.13 | 1.03 | 0.519 | 1.41 | 1.31 | -1.28 | 1.39 | 1 | -0.35 (inactive) | 0.41 | -2.73 (inactive) | 0.854 (inactive) | -1.15 (inactive) | -1.28 (inactive) | 0.879 | 0.187 | 0.428 | 0.835 | 1.96 |
| N#Cc1ccc(NN2C(C(O)c3ccccc3)C=CC3C(=O)N(c4ccccc4)C(=O)C32)cc1 (stereo not given) | 0.324 | 0.954 | 0.452 | -0.456 | 0.927 | -0.217 | 1.41 | -0.272 | 0.635 | 0.884 (inactive) | 0.213 | 0.574 (inactive) | -0.121 (inactive) | -1.11 (inactive) | 1.06 (inactive) | 0.475 | 0.11 | 0.408 | -0.0163 | -0.67 |
| O=[N+]([O-])c1ccc(C[n+]2ccc(-c3ccc(CO)cc3)cc2)o1 | 1.38 | 0.148 | 0.197 | -0.0943 | 1.34 | 0.59 | -0.93 | 0.362 | 1.17 | -0.208 (inactive) | -0.0922 | -1.13 (inactive) | -0.42 (inactive) | -0.464 (inactive) | 0.239 (inactive) | 0.85 | 0.0816 | -0.078 | 0.0063 | 1.44 |
| [N-]=[N+]=NCc1ccccc1[C@H]1OC(c2ccc(OCCCO)cc2)=N[C@@]1(Cc1ccccc1N=[N+]=[N-])C(=O)NCCN1CCOCC1 | 2.01 | 1.27 | 0.387 | 0.981 | 1.27 | 0.939 | 1.57 | 0.631 | 1.2 | -2.69 (inactive) | 0.853 | -2.28 (inactive) | 0.28 (inactive) | 0.162 (inactive) | -0.542 (inactive) | 1.37 | 0.0657 | -0.161 | 1.04 | 0.271 |
| C=C(CCCC)/C(=C/C[C@H](OC(=O)c1ccncc1)c1ccc(CO)o1)c1cc(C(=O)OC)ccc1OC | 0.872 | 1.19 | -0.0174 | 0.826 | 0.899 | 1.08 | -0.648 | 1.28 | 1.04 | -1.19 (inactive) | 0.0136 | -0.441 (inactive) | -0.525 (inactive) | 0.201 (inactive) | 2.68 (inactive) | 0.551 | 0.221 | 0.428 | 0.646 | 1.63 |
